Structures are written as SMILES. Compounds without any hit were thinned out: in the full panel of roughly 83,000, 20% have a hit.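 Plates (96-well) were seeded with cells, treated with compound at one concentration, and incubated for 48 hours before percent growth was determined.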 Unmarked numbers belong to inactive results. Activity calls are given as the source filed them. How the source made its calls: active means growth percent below 10; inactive means the rest.

Among the test systems are SR leukemia; RPMI-8226 leukemia; OVCAR-8 ovarian; OVCAR-5 ovarian; OVCAR-4 ovarian; SK-OV-3 ovarian; IGROV1 ovarian; OVCAR-3 ovarian; HS 578T breast; NCI/ADR-RES ovarian; T-47D breast; BT-549 breast; MDA-MB-435 melanoma; SW-620 colon; MCF7 breast; HCT-116 colon; HCC-2998 colon; MDA-MB-468 breast; KM12 colon.
Test in all cases: NCI-60 one-dose screen, 48 h (100 = growth as untreated, 0 = no growth, -100 = all killed)
What all share (details): 10 µM unless noted

As for `COc1ccc(C(=O)C[n+]2cccc3c4ccccc4ccc32)cc1`, the growth in the experiment with SR leukemia was 34.4%; in the experiment on RPMI-8226 leukemia, 25.2%; in the experiment with OVCAR-8 ovarian, 25.9%; in the experiment on OVCAR-5 ovarian, 58.3%; in the experiment with OVCAR-4 ovarian, 33.4%; with SK-OV-3 ovarian, 50.1%. The growth with IGROV1 ovarian was 67.4%; in the experiment on OVCAR-3 ovarian, 51.7%; in the experiment with HS 578T breast, 58.9%; in the experiment with NCI/ADR-RES ovarian, 97.7%; in the experiment on T-47D breast, 38.2%; with BT-549 breast, 33.2%. Further, the growth in the experiment on MDA-MB-435 melanoma was 37.5%; in the experiment with SW-620 colon, 36.4%; in the experiment on MCF7 breast, 18.1%; in the experiment with HCT-116 colon, 29.8%; with HCC-2998 colon, 48.5%; with MDA-MB-468 breast, 2.93% (active).

Regarding `COc1sc(/C=N/NC(=O)c2[nH]c3ccc(Br)cc3c2-c2ccccc2)cc1Cl`, the growth in the experiment on SR leukemia was 11.1%; with RPMI-8226 leukemia it was 12.7%; in the experiment with OVCAR-8 ovarian, -30.4% (active); in the experiment on OVCAR-5 ovarian it was -29.3% (active); with OVCAR-4 ovarian, 29.9%; in the experiment on SK-OV-3 ovarian, 12.1%. Also, the growth is -41.1% (active) in the experiment with IGROV1 ovarian; 4.74% (active) in the experiment with OVCAR-3 ovarian; 7.66% (active) in the experiment with HS 578T breast; -48.7% (active) in the experiment on NCI/ADR-RES ovarian; 54.3% in the experiment on T-47D breast; -35.2% (active) in the experiment on BT-549 breast. Also, the growth is -10.1% (active) in the experiment with MDA-MB-435 melanoma; -33.8% (active) with SW-620 colon; -26.6% (active) in the experiment with MCF7 breast; -43.5% (active) in the experiment on HCT-116 colon; -30.8% (active) with HCC-2998 colon; -6.37% (active) in the experiment on MDA-MB-468 breast.

On to `CC1=C(C(=O)OCc2ccccc2)C(c2ccc(N(C)C)cc2)n2c(nc3ccccc32)N1` (stereo not given), for which the growth in the experiment on SR leukemia is 46%; in the experiment with RPMI-8226 leukemia it was 81.4%; in the experiment on OVCAR-8 ovarian, 95.6%; with OVCAR-5 ovarian it was 102%; in the experiment on OVCAR-4 ovarian it was 81.4%; in the experiment with SK-OV-3 ovarian, 95.4%. In addition, the growth was 84% in the experiment on IGROV1 ovarian; 92.6% with OVCAR-3 ovarian; 61.7% in the experiment with HS 578T breast; 73.2% with NCI/ADR-RES ovarian; 84.6% in the experiment on T-47D breast; 82.8% in the experiment on BT-549 breast. Further, the growth in the experiment with MDA-MB-435 melanoma was 29.4%; in the experiment with SW-620 colon, 103%; in the experiment on MCF7 breast it was 65.2%; in the experiment on HCT-116 colon, 87.7%; with HCC-2998 colon it was 90.8%; with MDA-MB-468 breast it was 69.8%.

In the case of `Cc1ccc(Cl)cc1NC(=O)Nc1nc2ccc([N+](=O)[O-])cc2s1`, the growth was 1.31% (active) with SR leukemia; -18.7% (active) in the experiment on RPMI-8226 leukemia; 1.61% (active) with OVCAR-8 ovarian; 2.15% (active) with OVCAR-5 ovarian; 7.05% (active) with OVCAR-4 ovarian; -28.6% (active) in the experiment with SK-OV-3 ovarian. For the same compound, the growth was 8.2% (active) in the experiment on IGROV1 ovarian; 2.64% (active) with OVCAR-3 ovarian; -13.9% (active) in the experiment with HS 578T breast; -17.1% (active) in the experiment on NCI/ADR-RES ovarian; -19.7% (active) with T-47D breast; -30.3% (active) in the experiment with BT-549 breast. The growth in the experiment with MDA-MB-435 melanoma is -18.2% (active); with SW-620 colon, -21.9% (active); in the experiment with MCF7 breast, 0.201% (active); with HCT-116 colon, -37.7% (active); in the experiment on HCC-2998 colon, -10.1% (active); with MDA-MB-468 breast it was -39.3% (active).

As to `Cn1cc(-c2cc(N)n3nc(-c4c[nH]c5ccc(F)cc45)cc3n2)c2cccnc21`, the growth is -11.7% (active) with SR leukemia; -30.3% (active) in the experiment on RPMI-8226 leukemia; -59.6% (active) in the experiment on OVCAR-8 ovarian; -81.1% (active) in the experiment on OVCAR-5 ovarian; -30% (active) in the experiment on OVCAR-4 ovarian; -56% (active) in the experiment on SK-OV-3 ovarian. In addition, the growth in the experiment with IGROV1 ovarian is -71.4% (active); in the experiment with OVCAR-3 ovarian it was -76.1% (active); in the experiment on HS 578T breast, -14.6% (active); in the experiment with NCI/ADR-RES ovarian, -44.7% (active); with T-47D breast, -59.7% (active); in the experiment with BT-549 breast, -73.6% (active). The growth in the experiment with MDA-MB-435 melanoma is -76.6% (active); in the experiment on SW-620 colon, -66.4% (active); with MCF7 breast, -53.8% (active); with HCT-116 colon it was -91.4% (active); with HCC-2998 colon it was -100% (active); with MDA-MB-468 breast, -92.9% (active).

Regarding `Nc1cc2ccccc2c(=O)n1NC(=O)c1ccc(Br)cc1`, the growth with SR leukemia was 72.5%; in the experiment with RPMI-8226 leukemia, 92.1%; in the experiment with OVCAR-8 ovarian it was 98.6%; with OVCAR-5 ovarian, 97.8%; with OVCAR-4 ovarian, 91%; in the experiment with SK-OV-3 ovarian, 115%. Besides, the growth in the experiment with IGROV1 ovarian is 101%; in the experiment with OVCAR-3 ovarian, 79.2%; with HS 578T breast, 102%; in the experiment with NCI/ADR-RES ovarian it was 93%; with T-47D breast it was 94.8%; in the experiment on BT-549 breast it was 136%. Moreover, the growth in the experiment with MDA-MB-435 melanoma was 103%; in the experiment on SW-620 colon it was 98.4%; in the experiment with MCF7 breast, 74.6%; with HCT-116 colon it was 95.1%; with HCC-2998 colon, 97.5%; in the experiment with MDA-MB-468 breast, -54.9% (active).

`CCOc1ccccc1[C@H]1C(C(=O)c2ccc(Cl)cc2)C2(N[C@@H]1c1ccccc1)C(=O)Nc1ccc(Br)cc12` (stereo not given in full): the growth in the experiment on SR leukemia was -45.6% (active); in the experiment on RPMI-8226 leukemia it was 5.23% (active); in the experiment with OVCAR-8 ovarian, 12.1%; in the experiment on OVCAR-5 ovarian, -20.8% (active); in the experiment with OVCAR-4 ovarian, 13.7%; in the experiment with SK-OV-3 ovarian it was 24.4%. The growth is 1% (active) in the experiment on IGROV1 ovarian; -4.84% (active) with OVCAR-3 ovarian; -5.81% (active) with HS 578T breast; -46.7% (active) with NCI/ADR-RES ovarian; 13.2% with T-47D breast; -67.7% (active) in the experiment with BT-549 breast. For the same compound, the growth with MDA-MB-435 melanoma is -59.3% (active); with SW-620 colon, 15.8%; in the experiment on MCF7 breast it was -11.9% (active); in the experiment with HCT-116 colon, -92.6% (active); with HCC-2998 colon, -22% (active); in the experiment on KM12 colon, -9.26% (active). In addition, in the experiment on MDA-MB-468 breast, the growth is -21.5% (active).

With `Nc1nc(-c2ccccc2)c(N=Nc2ccc(Cl)cc2Cl)s1`, the growth was -33.6% (active) in the experiment on SR leukemia; 7.32% (active) in the experiment on RPMI-8226 leukemia; 12.1% with OVCAR-8 ovarian; -61.9% (active) in the experiment with OVCAR-5 ovarian; -2.75% (active) with OVCAR-4 ovarian; 7.41% (active) in the experiment with SK-OV-3 ovarian. Further, the growth in the experiment on IGROV1 ovarian is -29.7% (active); in the experiment on OVCAR-3 ovarian it was -70.3% (active); in the experiment with HS 578T breast, -28.2% (active); in the experiment with NCI/ADR-RES ovarian, -57% (active); in the experiment on T-47D breast, 25.4%; with BT-549 breast, -47.2% (active). Also, the growth with MDA-MB-435 melanoma is -51.7% (active); in the experiment with SW-620 colon it was -59.7% (active); with MCF7 breast, -28.9% (active); in the experiment with HCT-116 colon, -80.6% (active); in the experiment with HCC-2998 colon, -87.7% (active); in the experiment on MDA-MB-468 breast, -63.3% (active).

The values above are taken from PubChem BioAssay (NCI).
